In PubChem BioAssay AID1159580 (chemical genetic matrix, 2015):
Several values for one entry are separate records, joined by “and”; a condition that tells them apart may be missing. Identical values can stand only once. The campaign covered roughly 5,500 compounds. About 2,000 (36%) were called active. Inconclusive results (about 18%) are left out. Cut-off read from the data, not from the text of the source: active = normalized growth mostly below about 0.91 (no sharp cut-off); inconclusive = no clear call, values can overlap the other calls; inactive = mostly above about 0.92. Some of the results follow.

Experiment: chemical genetic growth profiling, strain panel (AID 1159580);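 note: tested at 20 µM; growth read once vehicle control cultures reached saturation at 30 °C; 1 = growth at the plate median or of vehicle wells; lower values mean less growth of the strain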
Settings: growth OD
[1] = S. cerevisiae deletion strains, locus YHR030C, strain SLT2, active compounds read low
[2] = S. cerevisiae deletion strains, locus YHR079C, strain IRE1, active compounds read low
[3] = S. cerevisiae deletion strains, locus YJL095W, strain BCK1, active compounds read low
[4] = S. cerevisiae deletion strains, locus YJR066W, strain TOR1, active compounds read low
[5] = S. cerevisiae deletion strains, locus YLR113W, strain HOG1, active compounds read low
[6] = S. cerevisiae deletion strains, locus YNL183C, strain NPR1, active compounds read low
[7] = S. cerevisiae deletion strains, locus YOR231W, strain MKK1, active compounds read low
[8] = S. cerevisiae deletion strains, locus YPL256C, strain CLN2, active compounds read low

Measured: normalized growth

NC(=O)CC[C@H](N)C(=O)O
inactive: [1] 0.98 | [2] 0.977 | [3] 0.965 | [4] 0.941 | [5] 0.976 | [6] 0.954 | [7] 0.98 | [8] 0.972

O=c1oc2ccccc2cc1[N+](=O)[O-]
active: S. cerevisiae deletion strains, locus YAL013W, strain DEP1, active compounds read low 0.0574 | S. cerevisiae deletion strains, locus YBR229C, strain ROT2, active compounds read low 0.0595 | S. cerevisiae deletion strains, locus YCL061C, strain MRC1, active compounds read low 0.0567 | S. cerevisiae deletion strains, locus YDL101C, strain DUN1, active compounds read low 0.0763 | S. cerevisiae deletion strains, locus YDL134C, strain PPH21, active compounds read low 0.049 | S. cerevisiae deletion strains, locus YDR150W, strain NUM1, active compounds read low 0.0585 | S. cerevisiae deletion strains, locus YEL061C, strain CIN8, active compounds read low 0.0579 | S. cerevisiae deletion strains, locus YGR052W, strain FMP48, active compounds read low 0.114 | S. cerevisiae deletion strains, locus YGR078C, strain PAC10, active compounds read low 0.0524 | S. cerevisiae deletion strains, locus YGR229C, strain SMI1, active compounds read low 0.0596 | [1] 0.0818 and 0.0892 | [2] 0.106 | S. cerevisiae deletion strains, locus YHR082C, strain KSP1, active compounds read low 0.105 | S. cerevisiae deletion strains, locus YHR087W, strain rtc3, active compounds read low 0.0624 | [3] 0.104 | S. cerevisiae deletion strains, locus YJR043C, strain POL32, active compounds read low 0.0547 | [4] 0.102 | S. cerevisiae deletion strains, locus YJR075W, strain HOC1, active compounds read low 0.0787 | S. cerevisiae deletion strains, locus YKL171W, strain NNK1, active compounds read low 0.106 | S. cerevisiae deletion strains, locus YKL190W, strain CNB1, active compounds read low 0.0491 | S. cerevisiae deletion strains, locus YKL203C, strain TOR2, active compounds read low 0.0901 | S. cerevisiae deletion strains, locus YLR039C, strain RIC1, active compounds read low 0.0723 | S. cerevisiae deletion strains, locus YLR058C, strain SHM2 (second series), active compounds read low 0.0528 | S. cerevisiae deletion strains, locus YLR085C, strain ARP6, active compounds read low 0.071 | [5] 0.137 | S. cerevisiae deletion strains, locus YLR262C, strain YPT6, active compounds read low 0.0758 | S. cerevisiae deletion strains, locus YML094W, strain GIM5, active compounds read low 0.0733 | S. cerevisiae deletion strains, locus YMR219W, strain ESC1, active compounds read low 0.0518 | S. cerevisiae deletion strains, locus YMR263W, strain SAP30, active compounds read low 0.0584 | S. cerevisiae deletion strains, locus YNL153C, strain GIM3, active compounds read low 0.057 | [6] 0.119 | S. cerevisiae deletion strains, locus YNL207W, strain RIO2, active compounds read low 0.0939 | S. cerevisiae deletion strains, locus YNL298W, strain CLA4 (second series), active compounds read low 0.0711 | S. cerevisiae deletion strains, locus YNL322C, strain KRE1, active compounds read low 0.0611 | S. cerevisiae deletion strains, locus YNR030W, strain Alg12, active compounds read low 0.0702 | S. cerevisiae deletion strains, locus YOL006C, strain TOP1, active compounds read low 0.0751 | S. cerevisiae deletion strains, locus YOR119C, strain RIO1, active compounds read low 0.0989 | [7] 0.106 | S. cerevisiae deletion strains, locus YPL055C, strain LGE1, active compounds read low 0.0749 | S. cerevisiae deletion strains, locus YPL241C, strain CIN2, active compounds read low 0.0745 | [8] 0.0976 | S. cerevisiae deletion strains, locus YPR135W, strain CTF4, active compounds read low 0.155 | S. cerevisiae strains, strain wild type, active compounds read low 0.0506
